Measurements as given in PubChem BioAssay (NCATS).
Inconclusive results are not listed. Where a call stands in place of a potency, no number is given. Unmarked numbers belong to inactive results. Activity calls are given as the source filed them. Calls come from the whole dose curve; as a rule, active = well fitted curve in the direction sought with a large enough effect; inconclusive = small, poorly fitted or top-dose-only effect, or another doubt; inactive = no such curve, though single readings can be large; an effect the other way counts as inactive or inconclusive.

Key:
[1] = molecular target: ATP-dependent 6-phosphofructokinase (Trypanosoma brucei brucei) (UniProt O15648); experiment: qHTS Assay to Find Inhibitors of T. brucei phosphofructokinase: hit validation (AID 492961);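 note: luminescence reports ADP formed as PFK phosphorylates fructose-6-phosphate with ATP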
ATP-dependent 6-phosphofructokinase (Trypanosoma brucei brucei), sequence (O15648 whole entry, looked up): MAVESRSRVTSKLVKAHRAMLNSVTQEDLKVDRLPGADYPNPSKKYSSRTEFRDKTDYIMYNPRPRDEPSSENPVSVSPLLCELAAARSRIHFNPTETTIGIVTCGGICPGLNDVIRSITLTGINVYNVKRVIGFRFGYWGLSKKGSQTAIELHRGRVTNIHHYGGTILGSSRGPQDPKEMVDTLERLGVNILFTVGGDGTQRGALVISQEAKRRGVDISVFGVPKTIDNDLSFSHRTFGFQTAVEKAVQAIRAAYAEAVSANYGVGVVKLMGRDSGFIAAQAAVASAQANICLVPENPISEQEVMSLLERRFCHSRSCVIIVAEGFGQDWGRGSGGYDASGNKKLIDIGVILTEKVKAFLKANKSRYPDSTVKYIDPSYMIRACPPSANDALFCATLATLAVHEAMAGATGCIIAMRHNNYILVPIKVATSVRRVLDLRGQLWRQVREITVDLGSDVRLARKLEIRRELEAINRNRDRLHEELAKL
In short: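 PFK 1.25 nM, F6P 0.5 mM, ATP 0.1 mM, MgCl2 5 mM, 0.1 M TEA pH 8.0, Tween20 0.01%, BSA 0.1%; 45 min RT. ADP-Glo two-step detection, luminescence. qHTS titration; curve fitting with curve-class categorization.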

[2] = qHTS profiling for inhibitors of Plasmodium falciparum proliferation (AID 504749); note: potency is the fitted concentration of half-maximal effect; for all read-outs here: nearly all actives have a fitted effect of over 60% in size; conditions: P. falciparum in erythrocytes, SYBR Green DNA, 72 h; for activity, negative = inhibition: at 28.7 µM (top of the series)
In short: (§1)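 Fluorescence of SYBR Green-bound parasite DNA, read at 485/535 nm, served as the growth measure. Infected erythrocytes were cultured with compound 72 h; artemisinin (0.29 uM) and DMSO wells defined the normalization range.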

[3] = tested on: 3D7; experiment: as above; conditions: P. falciparum in erythrocytes, SYBR Green DNA, 72 h; series mostly up to 28.7 µM
In short: as §1

[4] = tested on: ATS189; experiment: as above; conditions: P. falciparum in erythrocytes, SYBR Green DNA, 72 h; series mostly up to 28.7 µM
In short: as §1

[5] = tested on: ATS95; experiment: as above; conditions: P. falciparum in erythrocytes, SYBR Green DNA, 72 h; series mostly up to 28.7 µM
In short: as §1

[6] = tested on: C2A; experiment: as above; conditions: P. falciparum in erythrocytes, SYBR Green DNA, 72 h; series mostly up to 28.7 µM
In short: as §1

[7] = tested on: CP185; experiment: as above; conditions: P. falciparum in erythrocytes, SYBR Green DNA, 72 h; series mostly up to 28.7 µM
In short: as §1

[8] = tested on: CP191; experiment: as above; conditions: P. falciparum in erythrocytes, SYBR Green DNA, 72 h; series mostly up to 28.7 µM
In short: as §1

[9] = tested on: CP217; experiment: as above; conditions: P. falciparum in erythrocytes, SYBR Green DNA, 72 h; series mostly up to 28.7 µM
In short: as §1

[10] = tested on: CP238; experiment: as above; conditions: P. falciparum in erythrocytes, SYBR Green DNA, 72 h; series mostly up to 28.7 µM
In short: as §1

[11] = tested on: CP250; experiment: as above; conditions: P. falciparum in erythrocytes, SYBR Green DNA, 72 h; series mostly up to 28.7 µM
In short: as §1

[12] = tested on: CP252; experiment: as above; conditions: P. falciparum in erythrocytes, SYBR Green DNA, 72 h; series mostly up to 28.7 µM
In short: as §1

[13] = tested on: CP256; experiment: as above; conditions: P. falciparum in erythrocytes, SYBR Green DNA, 72 h; series mostly up to 28.7 µM
In short: as §1

[14] = tested on: CP262; experiment: as above; conditions: P. falciparum in erythrocytes, SYBR Green DNA, 72 h; series mostly up to 28.7 µM
In short: as §1

[15] = tested on: CP265; experiment: as above; conditions: P. falciparum in erythrocytes, SYBR Green DNA, 72 h; series mostly up to 28.7 µM
In short: as §1

[16] = tested on: CP286; experiment: as above; conditions: P. falciparum in erythrocytes, SYBR Green DNA, 72 h; series mostly up to 28.7 µM
In short: as §1

[17] = tested on: DFO2036; experiment: as above; conditions: P. falciparum in erythrocytes, SYBR Green DNA, 72 h; series mostly up to 28.7 µM
In short: as §1

[18] = tested on: Dd2; experiment: as above; conditions: P. falciparum in erythrocytes, SYBR Green DNA, 72 h; series mostly up to 28.7 µM
In short: as §1

[19] = tested on: HB3; experiment: as above; conditions: P. falciparum in erythrocytes, SYBR Green DNA, 72 h; series mostly up to 28.7 µM
In short: as §1

[20] = tested on: P94_40; experiment: as above; conditions: P. falciparum in erythrocytes, SYBR Green DNA, 72 h; series mostly up to 28.7 µM
In short: as §1

C[C@@H](O)[C@@H]1C(=O)N2C(C(=O)O)=C([C@H]3CCCO3)S[C@H]12
Potency [1]: inactive | activity, negative = inhibition ([2]; parasite line A): -3.21% | activity, negative = inhibition ([2]; parasite line B): 2.27% | Potency [3]: inactive | Potency [4]: inactive | Potency [5]: inactive | Potency [6]: inactive | Potency [7]: inactive | Potency [8]: inactive | Potency [9]: inactive | Potency [10]: inactive | Potency [11]: inactive | Potency [12]: inactive | Potency [13]: inactive | Potency [14]: inactive | Potency [15]: inactive | Potency [16]: inactive | Potency [17]: inactive | Potency [18]: inactive | Potency [19]: inactive | Potency [20]: inactive

C[C@@H]1CCN(C(=O)[C@H](CCCNC(=N)N)NS(=O)(=O)c2cccc3c2NC[C@H](C)C3)[C@@H](C(=O)O)C1
Potency [1]: inactive | activity, negative = inhibition ([2]; parasite line A): 3.79% | activity, negative = inhibition ([2]; parasite line B): 10.6% | Potency [3]: inactive | Potency [4]: inactive | Potency [5]: inactive | Potency [6]: inactive | Potency [7]: inactive | Potency [8]: inactive | Potency [9]: inactive | Potency [10]: inactive | Potency [11]: inactive | Potency [12]: inactive | Potency [13]: inactive | Potency [14]: inactive | Potency [15]: inactive | Potency [16]: inactive | Potency [17]: inactive | Potency [18]: inactive | Potency [19]: inactive | Potency [20]: inactive

Cc1ccccc1N1C(=O)c2cc(N)ccc2N/C1=C\F
Potency [1]: inactive | activity, negative = inhibition ([2]; parasite line A): -6.61% | activity, negative = inhibition ([2]; parasite line B): -18.2% | Potency [3]: inactive | Potency [4]: inactive | Potency [5]: inactive | Potency [6]: inactive | Potency [7]: inactive | Potency [8]: inactive | Potency [9]: inactive | Potency [10]: inactive | Potency [11]: inactive | Potency [12]: inactive | Potency [13]: inactive | Potency [14]: inactive | Potency [15]: inactive | Potency [16]: inactive | Potency [17]: inactive | Potency [18]: inactive | Potency [19]: inactive | Potency [20]: inactive

COC1CC2CCC(C)[C@](O)(O2)C(=O)C(=O)N2CCCCC2C(=O)OC(C(C)CC2CCC(O)C(OC)C2)CC(=O)C(C)/C=C(/C)C(O)C(OC)C(=O)C(C)CC(C)C=CC=C/C=C\1C (stereo partly specified)
Potency [1]: inactive | Potency ([2]; parasite line A): 3.55 µM (active) | Potency ([2]; parasite line B): 1.41 µM (active) | Potency [3]: 2 µM (active) | Potency [4]: 3.16 µM (active) | Potency [5]: 3.55 µM (active) | Potency [6]: 4.47 µM (active) | Potency [7]: 4.47 µM (active) | Potency [8]: 2.51 µM (active) | Potency [9]: 3.55 µM (active) | Potency [10]: 3.16 µM (active) | Potency [11]: 3.16 µM (active) | Potency [12]: 2.51 µM (active) | Potency [13]: 3.16 µM (active) | Potency [14]: inactive | Potency [15]: 2.82 µM (active) | Potency [16]: 4.47 µM (active) | Potency [17]: 1.41 µM (active) | Potency [18]: 1.58 µM (active) | Potency [19]: 2.51 µM (active) | Potency [20]: 1.41 µM (active)

CO/N=C(/C(=O)N[C@@H]1C(=O)N2C(C(=O)O)=C(CSc3nnnn3C)CS[C@H]12)c1csc(N)n1
Potency [1]: inactive | activity, negative = inhibition ([2]; parasite line A): 6.68% | activity, negative = inhibition ([2]; parasite line B): 0.88% | Potency [3]: inactive | Potency [4]: inactive | Potency [5]: inactive | Potency [6]: inactive | Potency [7]: inactive | Potency [8]: inactive | Potency [9]: inactive | Potency [10]: inactive | Potency [11]: inactive | Potency [12]: inactive | Potency [13]: inactive | Potency [14]: inactive | Potency [15]: inactive | Potency [16]: inactive | Potency [17]: inactive | Potency [18]: inactive | Potency [19]: inactive | Potency [20]: inactive

COc1ccc(S(=O)(=O)N2c3ccc(Cl)cc3[C@](O)(c3ccccc3Cl)[C@@H]2C(=O)N2CCC[C@H]2C(N)=O)cc1OC
Potency [1]: inactive | activity, negative = inhibition ([2]; parasite line A): -28.5% | activity, negative = inhibition ([2]; parasite line B): -6.86% | Potency [3]: inactive | Potency [4]: inactive | Potency [5]: inactive | Potency [6]: inactive | Potency [7]: inactive | Potency [8]: inactive | Potency [9]: inactive | Potency [10]: inactive | Potency [11]: inactive | Potency [12]: inactive | Potency [13]: inactive | Potency [14]: inactive | Potency [15]: inactive | Potency [16]: inactive | Potency [17]: inactive | Potency [18]: inactive | Potency [19]: inactive

CC1CN(c2c(F)c(N)c3c(=O)c(C(=O)O)cn(C4CC4)c3c2F)CC(C)N1 (stereo unspecified)
Potency [1]: inactive | activity, negative = inhibition ([2]; parasite line A): -2.02% | activity, negative = inhibition ([2]; parasite line B): 11% | Potency [3]: inactive | Potency [4]: inactive | Potency [5]: inactive | Potency [6]: inactive | Potency [7]: inactive | Potency [8]: inactive | Potency [9]: inactive | Potency [10]: inactive | Potency [11]: inactive | Potency [12]: inactive | Potency [13]: inactive | Potency [14]: inactive | Potency [15]: inactive | Potency [16]: inactive | Potency [17]: inactive | Potency [18]: inactive | Potency [19]: inactive | Potency [20]: inactive
